Test results taken from the supplement of paper PMC11624193, “Coupling cellular drug-target engagement to downstream pharmacology with CeTEAM” (Nature Communications, 2024).
“And” between values parts separate entries of the source, which are not always exact repeats. Equal entries are not always repeated. Structures can show the parent of a compound that is named as a salt. A number with no mark means an inactive call.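 How the source made its calls: active = log2 fold change beyond 2 SD from the library mean after excluding viability outliers; inactive = within 2 SD.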

target: PARP1 L713F-nLuc biosensor (HCT116) (UniProt P09874); assay: PARP1 L713F-nLuc/akaLuc ratio relative to DMSO control (biosensor stabilization) (fold change); higher = more PARP1 biosensor stabilization (target engagement / stabilizer), active = hit call of the paper; conditions: stock concentration (mM; final µM = stock mM x 1): 10; 24 h
Sequence (P09874 whole entry L713F, looked up): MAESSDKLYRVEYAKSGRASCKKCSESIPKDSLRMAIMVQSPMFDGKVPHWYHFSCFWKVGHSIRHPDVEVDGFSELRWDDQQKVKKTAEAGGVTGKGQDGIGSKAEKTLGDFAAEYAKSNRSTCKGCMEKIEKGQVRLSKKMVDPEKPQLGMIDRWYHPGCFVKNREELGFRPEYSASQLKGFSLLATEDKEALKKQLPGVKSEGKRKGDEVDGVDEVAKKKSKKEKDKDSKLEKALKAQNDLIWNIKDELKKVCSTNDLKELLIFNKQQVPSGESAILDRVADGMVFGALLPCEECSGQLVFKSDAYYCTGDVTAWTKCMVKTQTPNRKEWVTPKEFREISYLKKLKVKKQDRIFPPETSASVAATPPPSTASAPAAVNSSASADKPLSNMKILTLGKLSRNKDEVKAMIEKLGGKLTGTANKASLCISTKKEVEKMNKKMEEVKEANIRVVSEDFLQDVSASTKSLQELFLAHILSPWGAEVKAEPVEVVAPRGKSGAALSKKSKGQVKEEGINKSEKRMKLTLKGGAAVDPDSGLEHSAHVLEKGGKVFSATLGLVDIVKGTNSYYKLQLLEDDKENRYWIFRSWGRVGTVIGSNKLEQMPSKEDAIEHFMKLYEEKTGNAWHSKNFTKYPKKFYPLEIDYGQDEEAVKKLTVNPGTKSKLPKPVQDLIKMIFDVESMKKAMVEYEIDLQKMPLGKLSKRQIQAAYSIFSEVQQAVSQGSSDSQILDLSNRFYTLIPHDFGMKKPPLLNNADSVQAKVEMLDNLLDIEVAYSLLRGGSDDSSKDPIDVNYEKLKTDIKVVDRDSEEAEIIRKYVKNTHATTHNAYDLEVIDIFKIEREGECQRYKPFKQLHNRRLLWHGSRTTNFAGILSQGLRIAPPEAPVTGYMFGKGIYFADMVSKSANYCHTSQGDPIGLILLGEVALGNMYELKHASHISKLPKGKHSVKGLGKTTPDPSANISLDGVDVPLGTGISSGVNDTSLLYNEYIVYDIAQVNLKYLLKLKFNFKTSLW

In order of falling “PARP1 L713F-nLuc/akaLuc ratio” value:
1. CN1CCc2c(c3ccccc3n2Cc2ccc(C(=O)NO)cc2)C1 [Tubastatin A (Hydrochloride)]  2.07
2. CC(C)c1c(-c2cnn(C(C)(C)C)c2)nc2c(C#N)c[nH]n2c1=O  1.58
3. CN1CCN(c2ccc3nc(-c4ccc5nc(-c6cccc(OCCCC(=O)NCCCN=[N+]=[N-])c6)[nH]c5c4)[nH]c3c2)CC1 [Targapremir-210]  1.46
4. O=C(O)C(Cc1c[nH]c2ccccc12)N1C(=O)c2ccccc2C1=O (centres undefined)  1.39
5. O=C(c1ccc(/C=C/c2n[nH]c3ccccc23)cc1)N1CCNCC1  1.3
6. COc1ccc(S(=O)(=O)Nc2cc(-c3csc(C#N)c3)ccc2C)cc1  1.24
7. CCOC(=O)c1c[nH]c2c(ccc3cccnc32)c1=O [1,4-DPCA ethyl ester]  1.19
8. NC(=O)c1ccc[n+]([C@@H]2O[C@H](CO)[C@@H](O)[C@H]2O)c1 [Nicotinamide riboside (chloride)]  1.17
9. CN(C)C(=O)c1ccc(S(=O)(=O)c2ccc(NC(=O)[C@@](C)(O)C(F)(F)F)c(Cl)c2)cc1  1.12
10. COc1cc(OC)cc(N(CCNC(C)C)c2ccc3ncc(-c4cnn(C)c4)nc3c2)c1  1.09
11. O=C(COc1cccc2c(=O)[nH]ccc12)c1ccccc1  1.08
12. Cc1nc(=O)c2cc(CN(C)c3ccc(C(=O)N[C@@H](CCC(=O)O)C(=O)O)s3)ccc2[nH]1 [Raltitrexed]  1.07
13. N#CCC1(n2cc(-c3ncnc4[nH]ccc34)cn2)CN(C2CCN(C(=O)c3ccnc(C(F)(F)F)c3F)CC2)C1 [Itacitinib adipate]  1.05
14. COc1cc(OC)cc(-c2noc(N3CCN(C)C4(CCN(c5ccnc(C)c5)CC4)C3)n2)c1  0.971
15. CN1CCN(c2cccc(Nc3nc4c(-c5ccc(S(C)(=O)=O)cc5)cccn4n3)c2)CC1  0.968
16. COC(=O)c1ccc2c(c1)nc(NC(=O)c1ccccc1)n2CCCc1ccccc1  0.949
17. O=C(O)CCNc1cc(N2CCc3ccccc3CC2)nc(-c2ccccn2)n1  0.92
18. CCc1cccc(CC)c1NC(=O)N1Cc2[nH]nc(NC(=O)c3ccc(N4CCN(C)CC4)cc3)c2C1  0.92
19. Cc1cn(-c2cc(NC(=O)c3ccc(C)c(Nc4nccc(-c5cnccn5)n4)c3)cc(C(F)(F)F)c2)cn1 [Radotinib]  0.904
20. COc1ccc(NC(=O)c2ccc(NC3=C(C)C(=O)CC3)c(Cl)c2)cc1  0.879
21. CC(C)N(CCC(=O)c1ccc2ccccc2c1)Cc1ccccc1  0.841
22. O=C(Nc1cnn2ccc(N3CCC[C@@H]3c3cc(F)ccc3F)nc12)N1CC[C@H](O)C1 [Larotrectinib (LOXO-101) sulfate]  0.817
23. O=c1c2c([nH]n1-c1nc3ccccc3s1)CCCC2  0.788
24. CO[C@@H](C(=O)N1Cc2[nH]nc(NC(=O)c3ccc(N4CCN(C)CC4)cc3)c2C1)c1ccccc1  0.781
25. CC1(N)CCN(c2cnc(-c3cccc(Cl)c3Cl)c(N)n2)CC1 [SHP099 dihydrochloride]  0.78
26. C[C@@H]1O[C@@H](O[C@H]2[C@H](OC(=O)[C@]34CCC(C)(C)C[C@H]3C3=CC[C@@H]5[C@@]6(C)C[C@H](O)[C@H](O[C@@H]7O[C@H](CO)[C@@H](O)[C@H](O)[C@H]7O)C(CO)(CO)[C@@H]6CC[C@@]5(C)[C@]3(C)C[C@H]4O)OC[C@H](O)[C@@H]2O)[C@H](O)[C@H](O)[C@H]1O[C@@H]1OC[C@@H](O)[C@H](O[C@@H]2OC[C@](O)(CO)[C@H]2O)[C@H]1O [Platycodin D]  0.771
27. CN1C[C@@H](Nc2cnn(C)c(=O)c2Br)C[C@@H](c2ccccc2)C1  0.711
28. N[C@H]1C[C@@H]1c1ccc(-c2cccc(O)c2)cc1  0.692
29. CC(C)(C)c1nc2c3cc[nH]c(=O)c3c3cc(F)ccc3c2[nH]1 [Pyridone 6]  0.692
30. Cc1ccc(-n2nc(C(C)(C)C)cc2NC(=O)Nc2ccc(OCCN3CCOCC3)c3ccccc23)cc1 [Doramapimod (BIRB 796)]  0.671
31. CO[C@H]1C[C@@H]2CC[C@@H](C)[C@@](O)(O2)C(=O)C(=O)N2CCCC[C@H]2C(=O)O[C@H]([C@H](C)C[C@@H]2CC[C@@H](OCCO)[C@H](OC)C2)CC(=O)[C@H](C)/C=C(\C)[C@@H](O)[C@@H](OC)C(=O)[C@H](C)C[C@H](C)/C=C/C=C/C=C/1C [Everolimus (RAD001)]  0.669
32. COC(=O)c1ccc2c(c1)NC(=O)/C2=C(\Nc1ccc(N(C)C(=O)CN2CCN(C)CC2)cc1)c1ccccc1 [Nintedanib (BIBF 1120)]  0.6
33. Cc1cnc(Nc2ccc(OCCN3CCCC3)cc2)nc1Nc1cccc(S(=O)(=O)NC(C)(C)C)c1 [Fedratinib (hydrochloride hydrate)]  0.551
34. O=c1[nH]c(=O)n([C@H]2C[C@H](O)[C@@H](CO)O2)cc1C(F)(F)F [Trifluridine]  0.548
35. CN1CCCN(C(=O)c2cccc(-c3ccc(/C=C4/C(=O)Nc5ccc(Cl)cc54)o3)c2)CC1 [CX-6258 (hydrochloride)]  0.53
36. CNS(=O)(=O)Nc1nccc(Cc2c(C)c3ccc(Oc4ncccn4)cc3oc2=O)c1F  0.435

Nc1cc(F)ccc1NC(=O)/C=C/c1cnn(C/C=C/c2ccccc2)c1 was tested, and the “PARP1 L713F-nLuc/akaLuc ratio” value was 0.76 and 0.99.
With CCOC(=O)c1ccnc(CNCC(=O)N(CC)CCN(C)C)c1 the “PARP1 L713F-nLuc/akaLuc ratio” value was 2.92 (active).
In the case of CNCc1ccc(-c2[nH]c3cc(F)cc4c3c2CCNC4=O)cc1 [Rucaparib (Camsylate)], the “PARP1 L713F-nLuc/akaLuc ratio” value is reported as 6.55 (active).
